Here are results for seven compounds from PubChem BioAssay (NCI).

Among the test systems are HCT-15 colon; HT29 colon; SNB-75 CNS; SNB-19 CNS; U251 CNS; PC-3 prostate; SK-MEL-5 melanoma; UACC-62 melanoma; LOX IMVI melanoma; SK-MEL-28 melanoma; SK-MEL-2 melanoma; EKVX NSCLC; SN12C renal; UO-31 renal; TK-10 renal; ACHN renal; CAKI-1 renal; A498 renal; CCRF-CEM leukemia; MOLT-4 leukemia.
Experiment in all cases: NCI-60 one-dose screen, 48 h (100 = growth as untreated, 0 = no growth, -100 = all killed)
Conditions in all cases: 10 µM unless noted

About 83,000 compounds went through this panel and 20% of them were active in at least one assay; those are over-represented in the sample as a whole.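 Growth was measured after 48 h exposure to one concentration of compound in 96-well plates. Values under 10 count as active.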 Unmarked numbers belong to inactive results. Active and inactive are the calls of the source.

As for `COc1cc(/C=N/NC(=O)c2ccc(C)nc2)cc(OC)c1OC`, the growth in the test on HCT-15 colon is 97.2%; in the test on HT29 colon it was 103%; with SNB-75 CNS, 79.4%; in the test on SNB-19 CNS, 108%; with U251 CNS, 102%; with PC-3 prostate, 98.1%. The growth is 96.3% in the test with SK-MEL-5 melanoma; 86.7% in the test with UACC-62 melanoma; 94.8% with LOX IMVI melanoma; 117% with SK-MEL-28 melanoma; 79.3% in the test with SK-MEL-2 melanoma; 90.4% in the test on EKVX NSCLC. Further, the growth with SN12C renal was 102%; in the test with UO-31 renal, 65.6%; in the test with TK-10 renal, 81.3%; with ACHN renal, 91.2%; in the test on CAKI-1 renal, 79.8%; with A498 renal it was 93.2%. The growth in the test with CCRF-CEM leukemia was 87%; in the test on MOLT-4 leukemia, 57.8%.
Take `COc1cccc(-c2nc(-c3ccc(NC(=O)c4ccccc4)cc3)[nH]c2-c2ccnc(Br)c2)c1`: the growth in the test with HCT-15 colon is -0.905% (active); in the test on HT29 colon, 10.2%; with SNB-75 CNS, 10.7%; with SNB-19 CNS, 33.6%; in the test on U251 CNS it was 30.7%; with PC-3 prostate, 17.6%. Moreover, the growth is -79.6% (active) in the test with SK-MEL-5 melanoma; 16.4% in the test with UACC-62 melanoma; -55.8% (active) in the test with LOX IMVI melanoma; 37% in the test on SK-MEL-28 melanoma; 29.4% with SK-MEL-2 melanoma; 24.4% with EKVX NSCLC. The growth with SN12C renal is 53.8%; in the test with UO-31 renal, 3.81% (active); in the test on TK-10 renal, 59.5%; in the test on ACHN renal, 24.8%; in the test on CAKI-1 renal it was 20.4%; with A498 renal, -28.3% (active). In addition, the growth is 21.4% in the test with CCRF-CEM leukemia and 15.1% with MOLT-4 leukemia.
As to `CC1(C)C2CC1C1(/C=N\Nc3ccccc3)C(C2)C(C#N)(C#N)C1(C#N)C#N` (stereo not given), the growth was 87.3% in the test on HCT-15 colon; 102% in the test with HT29 colon; 91.4% with SNB-75 CNS; 96.2% with SNB-19 CNS; 94.8% in the test on U251 CNS; 72.2% with PC-3 prostate. In addition, the growth in the test with SK-MEL-5 melanoma was 94.4%; in the test with UACC-62 melanoma, 58.5%; with LOX IMVI melanoma, 52.2%; in the test with SK-MEL-28 melanoma it was 106%; with SK-MEL-2 melanoma it was 92.7%; with EKVX NSCLC it was 89%. Also, the growth with SN12C renal is 90%; in the test on UO-31 renal, 66.6%; with TK-10 renal, 133%; in the test on ACHN renal, 75.9%; in the test on CAKI-1 renal, 70.1%; in the test with A498 renal, 97.1%. The growth with CCRF-CEM leukemia was 83.7%; with MOLT-4 leukemia, 95.7%.
On to `O=[N+]([O-])c1ccccc1NCSc1ccc(Cl)cc1`, for which the growth with HCT-15 colon was 89.7%; in the test on HT29 colon, 108%; in the test with SNB-75 CNS, 87.3%; in the test on SNB-19 CNS, 103%; with U251 CNS, 85.8%; with PC-3 prostate, 56.2%. Also, the growth in the test with SK-MEL-5 melanoma is 99.9%; with UACC-62 melanoma, 89.2%; in the test on LOX IMVI melanoma, 52.7%; in the test with SK-MEL-28 melanoma, 107%; in the test with SK-MEL-2 melanoma, 114%; in the test with EKVX NSCLC, 104%. In addition, the growth with SN12C renal was 72%; in the test with UO-31 renal it was 68.3%; with TK-10 renal, 101%; with ACHN renal it was 104%; in the test with CAKI-1 renal it was 95.3%; in the test with A498 renal it was 86%. The growth is 25% with CCRF-CEM leukemia and 49.7% in the test with MOLT-4 leukemia.
For the compound `O=C(O)c1cn(C2CC2)c2cc(N3CCN(C(=O)Nc4nc(-c5ccc(Cl)cc5)cs4)CC3)c(F)cc2c1=O`, the growth is 7.05% (active) in the test on HCT-15 colon; 5.06% (active) with HT29 colon; 9.36% (active) in the test with SNB-75 CNS; 23.9% in the test with SNB-19 CNS; 10.8% in the test with U251 CNS; -2.99% (active) in the test on PC-3 prostate. The growth was -60.3% (active) with SK-MEL-5 melanoma; -4.17% (active) in the test on UACC-62 melanoma; -66.8% (active) in the test with LOX IMVI melanoma; 39.4% in the test on SK-MEL-28 melanoma; -18.9% (active) in the test on SK-MEL-2 melanoma; 19.6% with EKVX NSCLC. Further, the growth in the test with SN12C renal was 7.2% (active); in the test on UO-31 renal it was 2.13% (active); in the test on TK-10 renal, 21.8%; in the test on ACHN renal, 6.02% (active); in the test with CAKI-1 renal, 17.1%; in the test with A498 renal, -3.82% (active). Besides, the values for the growth with CCRF-CEM leukemia and in the test on MOLT-4 leukemia were 13.6% and 2.05% (active), respectively.
In the case of `NC(=O)C1(Nc2ccc(Br)cc2)CCCC1`, the growth is 107% in the test with HCT-15 colon; 102% in the test on HT29 colon; 93.2% in the test on SNB-75 CNS; 105% in the test on SNB-19 CNS; 97.5% in the test on U251 CNS; 94.3% in the test with PC-3 prostate. Besides, the growth in the test with SK-MEL-5 melanoma was 103%; in the test with UACC-62 melanoma it was 96.4%; in the test on LOX IMVI melanoma it was 103%; with SK-MEL-28 melanoma, 106%; in the test on SK-MEL-2 melanoma it was 101%; in the test on EKVX NSCLC it was 92%. Besides, the growth with SN12C renal is 102%; with UO-31 renal, 86.3%; in the test on TK-10 renal it was 104%; with ACHN renal, 101%; in the test on CAKI-1 renal it was 103%; in the test with A498 renal it was 99.8%. In addition, the growth is 99.8% with CCRF-CEM leukemia and 99% in the test on MOLT-4 leukemia.
For the compound `CCc1ccc2nc(NC(=O)Cc3csc(NC(=O)c4ccco4)n3)sc2c1`, the growth in the test with HCT-15 colon is 95.5%; with HT29 colon, 86.5%; in the test on SNB-75 CNS, 47.1%; in the test with SNB-19 CNS, 64.4%; with U251 CNS, 67.3%; in the test on PC-3 prostate, 66.1%. Further, the growth in the test on SK-MEL-5 melanoma is 81.6%; in the test with UACC-62 melanoma, 65.9%; in the test on LOX IMVI melanoma, 85.7%; in the test with SK-MEL-28 melanoma, 90.9%; with SK-MEL-2 melanoma, 67.9%; with EKVX NSCLC, 81.7%. The growth in the test with SN12C renal was 79.4%; in the test with UO-31 renal it was 60.5%; with TK-10 renal, 82%; in the test on ACHN renal, 57.2%; in the test on CAKI-1 renal it was 60.1%; in the test on A498 renal, 83.9%. In addition, the growth in the test with CCRF-CEM leukemia is 87.2%; with MOLT-4 leukemia, 39.9%.
